Data on 7 compounds can be found in PubChem BioAssay (EPA / NIEHS).

The nature of assay [1]: ATG_E_Box_CIS: Attagene CIS-FACTORIAL HepG2 Assay for human Enhancer Box (E-box) (AID 2282936). The note with it: HepG2 E-box cis-reporter transcription, actives raise or lower the signal. The essentials:
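DMSO served as negative control and baseline for bidirectional fitting. Human hepatoma HepG2 cells, transiently transfected with cis-reporter constructs, were dosed 24 h; reporter mRNA read by RT-PCR and capillary electrophoresis.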

The nature of assay [2]: ATG_M_61_CIS: Attagene CIS-FACTORIAL HepG2 Assay for M61 Transcription Factor (Internal Marker) (AID 2282937). The note with it: HepG2 Attagene CIS-FACTORIAL M61 internal marker reporter; actives raise or lower the signal. Summed up: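 HepG2 cells transiently transfected with cis-element-driven multiple reporter transcription units, dosed for 24 h. Reporter mRNA measured by RT-PCR, 6-FAM primer-extension labelling, HpaI digestion and capillary electrophoresis; bidirectional fit versus DMSO baseline.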

The nature of assay [3]: ATG_EGR_CIS: Attagene CIS-FACTORIAL HepG2 Assay for human Early Growth Response 1 (EGR1) (AID 2282938). The note with it: HepG2 Attagene CIS-FACTORIAL EGR reporter mRNA; actives raise or lower the signal. The essentials: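 HepG2 cells transiently transfected with cis-promoter-driven multiplexed reporter transcription units; reporter mRNA measured 24 h after compound dosing by RT-PCR, 6-FAM primer extension, HpaI digestion and capillary electrophoresis. Bidirectional fit versus DMSO baseline.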

A short description of assay [4]: ATG_M_19_CIS: Attagene CIS-FACTORIAL HepG2 Assay for M19 Transcription Factor (Internal Marker) (AID 2282939). The note with it: HepG2 Attagene CIS-FACTORIAL M19 internal marker reporter; actives raise or lower the signal. Summed up:
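Chemical-treated HepG2 (24 h) with MRTU constructs; reporter transcripts detected by fluorescent RT-PCR fragment analysis on capillary electrophoresis. Internal background marker, DMSO as baseline.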

A short description of assay [5]: ATG_ERE_CIS: Attagene CIS-FACTORIAL HepG2 Assay for Estrogen Response Element (ERE) (AID 2282940). The note with it: HepG2 ERE cis-reporter, Attagene RNA transcript; actives raise or lower the signal. Summed up: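 Human liver cells (HepG2) bearing transiently transfected, promoter-regulated reporter units were exposed 24 h. Reporter mRNA induction was detected by capillary electrophoresis of labelled RT-PCR products and fitted bidirectionally to DMSO.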

Assay [6] is described as follows: ATG_Ets_CIS: Attagene CIS-FACTORIAL HepG2 Assay for human Erythroblast Transformation Specific (ETS) (AID 2282941). The note with it: HepG2 ETS cis-reporter transcription, actives raise or lower the signal. Summed up:
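Steps: transfect HepG2 with multiple reporter units; treat compound 24 h; isolate RNA, DNase-treat, reverse-transcribe; PCR-amplify, label with 6-FAM, digest with HpaI; separate by capillary electrophoresis. Activity fitted both directions versus DMSO.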

In assay [7] the target is Hepatocyte nuclear factor 3-beta (Homo sapiens) (UniProt Q9Y261). The assay is described as follows: ATG_FoxA2_CIS: Attagene CIS-FACTORIAL HepG2 Assay for human Forkhead box A2 (FOXA2) (AID 2282942). The note with it: HepG2 cis-reporter transcription factor activity, 24 h; actives raise or lower the signal. The essentials: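 HepG2 cells transiently transfected with multiple cis-regulated reporter transcription units, dosed for 24 h. Reporter mRNA measured by RT-PCR, 6-FAM labelling, HpaI digestion and capillary electrophoresis; bidirectional fitting against DMSO baseline.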
Sequence of Hepatocyte nuclear factor 3-beta (Homo sapiens) (Q9Y261 whole entry, looked up): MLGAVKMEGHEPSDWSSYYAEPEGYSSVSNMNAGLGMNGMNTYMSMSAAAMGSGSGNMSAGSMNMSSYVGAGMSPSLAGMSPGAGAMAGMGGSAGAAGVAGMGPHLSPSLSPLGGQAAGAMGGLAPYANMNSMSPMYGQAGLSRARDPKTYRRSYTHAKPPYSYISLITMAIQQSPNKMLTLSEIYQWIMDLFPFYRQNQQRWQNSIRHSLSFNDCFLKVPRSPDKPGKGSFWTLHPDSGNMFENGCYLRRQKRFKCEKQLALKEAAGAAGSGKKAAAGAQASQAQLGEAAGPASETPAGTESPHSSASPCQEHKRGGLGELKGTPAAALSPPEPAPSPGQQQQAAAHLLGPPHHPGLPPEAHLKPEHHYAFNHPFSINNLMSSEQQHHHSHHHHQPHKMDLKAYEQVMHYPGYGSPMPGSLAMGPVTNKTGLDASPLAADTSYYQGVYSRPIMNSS

Assay [8] in a line: ATG_FoxO_CIS: Attagene CIS-FACTORIAL HepG2 Assay for human Forkhead box O (FoxO) (AID 2282943). The note with it: HepG2 Attagene cis-reporter, FoxO element, mRNA; actives raise or lower the signal. The essentials:
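HepG2, transient MRTU transfection (cis element, endogenous TFs). Dose 24 h. TriZol RNA → oligo(dT) RT → PCR → 6-FAM primer extension → HpaI cut → CE. Gain/loss vs DMSO.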

The nature of assay [9]: ATG_GATA_CIS: Attagene CIS-FACTORIAL HepG2 Assay for human GATA Binding Protein (AID 2282944). The note with it: HepG2 GATA cis-element reporter, Attagene multiplex mRNA; actives raise or lower the signal. Summed up: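 Transfected cis-reporter HepG2 cells were treated with chemicals for 24 hours. Total RNA was then converted to cDNA, amplified with reporter-specific primers and analysed by fluorescent capillary electrophoresis, using DMSO-treated wells as baseline.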

Assay [10] in a line: ATG_GLI_CIS: Attagene CIS-FACTORIAL HepG2 Assay for human Zinc Finger Protein GLI1 (AID 2282945). The note with it: HepG2, Attagene cis-factorial reporter mRNA, GLI element; actives raise or lower the signal. Summed up: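 Bidirectional curve fits relative to DMSO, using reporter mRNA levels from RT-PCR plus capillary electrophoresis. Cells were HepG2 transiently carrying cis-regulated reporter constructs, harvested 24 h after dosing.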

For assay [11], the target named is Bile acid receptor (Homo sapiens) (UniProt Q96RI1). Nature of the assay: ATG_IR1_CIS: Attagene CIS-FACTORIAL HepG2 Assay for human Nuclear Receptor Subfamily 1 Group H Member 4 (NR1H4), IR1 submotif (AID 2282946). The note with it: IR1 reporter transcription, actives raise or lower the signal. The essentials:
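Cells (human HepG2) carry transiently transfected cis-promoter reporter transcription units. Compounds are incubated 24 h, total RNA is reverse-transcribed and amplified, and labelled fragments are resolved by capillary electrophoresis. Curves use DMSO as baseline.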

Assay [12] can be described thus: ATG_GRE_CIS: Attagene CIS-FACTORIAL HepG2 Assay for human Glucocorticoid Response Elements (GRE) (AID 2282947). The note with it: HepG2 GRE cis-reporter, Attagene multiplex mRNA; actives raise or lower the signal. Summed up:
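Assay uses human hepatoma HepG2 cells transfected with cis-promoter reporter units, exposed 24 h. mRNA from reporters detected by RT-PCR plus capillary electrophoresis; DMSO serves as negative control and baseline.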

Assay [13] is described as follows: ATG_ISRE_CIS: Attagene CIS-FACTORIAL HepG2 Assay for human Interferon Regulatory Factor 1 (IRF1) binding to an Interferon-Stimulated Response Element (ISRE) (AID 2282948). The note with it: HepG2 ISRE cis-reporter (Attagene), mRNA transcription readout; actives raise or lower the signal. Summed up:
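Transfected HepG2 (multiple reporter transcription units, cis elements) dosed 24 h. RNA → oligo(dT) RT → PCR → 6-FAM primer extension → HpaI → CE. DMSO = negative control/baseline.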

The nature of assay [14]: ATG_M_32_CIS: Attagene CIS-FACTORIAL HepG2 Assay for M32 Transcription Factor (Internal Marker) (AID 2282949).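 Also: background control marker of the multiplexed CIS panel rather than a real target.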 The note with it: HepG2 Attagene cis-factorial M32 reporter, mRNA; actives raise or lower the signal. Summed up:
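Internal background marker read-out: RT-PCR/capillary electrophoresis fluorescence of reporter transcripts from transiently transfected HepG2 cells after 24 h chemical exposure. Activity fitted bidirectionally relative to DMSO negative control.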

The nature of assay [15]: ATG_M_06_CIS: Attagene CIS-FACTORIAL HepG2 Assay for M06 Transcription Factor (Internal Marker) (AID 2282950). The note with it: HepG2 Attagene CIS-FACTORIAL M06 internal marker reporter; actives raise or lower the signal. Summed up: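 Cells (HepG2, transiently carrying cis-driven reporter units) receive chemical for 24 h before RNA isolation. Reporter cDNA is PCR-amplified, FAM-labelled by primer extension, HpaI-digested and sized on a capillary analyser.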

In assay [16] the target is Hypoxia-inducible factor 1-alpha (Homo sapiens) (UniProt Q16665). Nature of the assay: ATG_HIF1a_CIS: Attagene CIS-FACTORIAL HepG2 Assay for human Hypoxia Inducible Factor 1 (HIF1A) (AID 2282951). The note with it: HepG2 Attagene cis-factorial HIF1a reporter transcription; actives raise or lower the signal. Summed up:
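HepG2 cells transiently transfected with multiplexed cis-promoter reporter units; reporter mRNA read 24 h after dosing by RT-PCR, 6-FAM primer-extension labelling, HpaI digestion and capillary electrophoresis. Bidirectional fit versus DMSO baseline.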

For assay [17], the target named is Hepatocyte nuclear factor 6 (Homo sapiens) (UniProt Q9UBC0). The assay is described as follows: ATG_HNF6_CIS: Attagene CIS-FACTORIAL HepG2 Assay for human Hepatocyte Nuclear Factor 6 (HNF6) (AID 2282952). The note with it: HepG2 Attagene cis-factorial HNF6 reporter transcription; actives raise or lower the signal. Summed up:
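Cells are HepG2 carrying transiently transfected cis-promoter reporter units. Treatment lasts 24 h, after which reporter transcripts are reverse-transcribed, amplified, FAM-labelled and sized by capillary electrophoresis. DMSO serves as baseline.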

Assay [18] addresses Heat shock factor protein 1 (Homo sapiens) (UniProt Q00613). Nature of the assay: ATG_HSE_CIS: Attagene CIS-FACTORIAL HepG2 Assay for human Heat Shock Transcription Factor 1 (HSE) (AID 2282953). The note with it: HepG2 HSE cis-reporter, Attagene RNA transcription; actives raise or lower the signal. The essentials:
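Liver-derived HepG2 cells carry transiently introduced multiple reporter units governed by cis promoters. Reporter RNA measured 24 h post-dose through reverse transcription, PCR amplification, fluorescent labelling and capillary electrophoresis, normalised to DMSO.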

Assay [19] can be described thus: ATG_MRE_CIS: Attagene CIS-FACTORIAL HepG2 Assay for human Metal Responsive Element (MRE) (AID 2282954). The note with it: HepG2 MRE cis-reporter transcription, Attagene multiplex; actives raise or lower the signal. Summed up: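 After a 24 h chemical exposure, transiently transfected HepG2 cells yield RNA whose reporter sequences are amplified, FAM-labelled and sized by capillary electrophoresis. Curves are fitted bidirectionally relative to DMSO.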

Assay [20] is described as follows: ATG_PBREM_CIS: Attagene CIS-FACTORIAL HepG2 Assay for human Phenobarbital-responsive Enhancer Module (PBREM) (AID 2282955). The note with it: HepG2 PBREM cis-reporter, Attagene multiplexed transcription; actives raise or lower the signal. The essentials: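 HepG2 cells transiently transfected with multiple cis-regulated reporter transcription units; endogenous factor activity at the PBREM element measured as reporter mRNA 24 h after dosing, via RT-PCR and capillary electrophoresis of fluorescent fragments; bidirectional fitting versus DMSO.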

Structures are written as SMILES. Calls of active or inactive are those of the source. The calls were made as follows: active = hit-call score of the fitted dose curve at least 0.9, where 1 is the maximum; inactive = score below 0.9.

Sequence of Hepatocyte nuclear factor 6 (Homo sapiens) (Q9UBC0 whole entry, looked up): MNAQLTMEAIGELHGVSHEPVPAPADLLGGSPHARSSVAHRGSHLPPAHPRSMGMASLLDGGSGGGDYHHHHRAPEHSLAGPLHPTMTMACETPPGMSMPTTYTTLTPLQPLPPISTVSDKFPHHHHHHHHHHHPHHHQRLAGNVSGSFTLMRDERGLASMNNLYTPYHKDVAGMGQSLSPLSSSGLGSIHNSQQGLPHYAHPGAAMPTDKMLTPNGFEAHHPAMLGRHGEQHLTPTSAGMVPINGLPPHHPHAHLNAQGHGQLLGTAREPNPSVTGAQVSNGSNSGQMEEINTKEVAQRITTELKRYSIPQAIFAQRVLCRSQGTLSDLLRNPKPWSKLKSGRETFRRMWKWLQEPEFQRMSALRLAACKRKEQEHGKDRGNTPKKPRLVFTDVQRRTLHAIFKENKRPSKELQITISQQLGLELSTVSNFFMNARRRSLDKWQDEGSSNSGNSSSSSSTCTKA
Sequence of Heat shock factor protein 1 (Homo sapiens) (Q00613 whole entry, looked up): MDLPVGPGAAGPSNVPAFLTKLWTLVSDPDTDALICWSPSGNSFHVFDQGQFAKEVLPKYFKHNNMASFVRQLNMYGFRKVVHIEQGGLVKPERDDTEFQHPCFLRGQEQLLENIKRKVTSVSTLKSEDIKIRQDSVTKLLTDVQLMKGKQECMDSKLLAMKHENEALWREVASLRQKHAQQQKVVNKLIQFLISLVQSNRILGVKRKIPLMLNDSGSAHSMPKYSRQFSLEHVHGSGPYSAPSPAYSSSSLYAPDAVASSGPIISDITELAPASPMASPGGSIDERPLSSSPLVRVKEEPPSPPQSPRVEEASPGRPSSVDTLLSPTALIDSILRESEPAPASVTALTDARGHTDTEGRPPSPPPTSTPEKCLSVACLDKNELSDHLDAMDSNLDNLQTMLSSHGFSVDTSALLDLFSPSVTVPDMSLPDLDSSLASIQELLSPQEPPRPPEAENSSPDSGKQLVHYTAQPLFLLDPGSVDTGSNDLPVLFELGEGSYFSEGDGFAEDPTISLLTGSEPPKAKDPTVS
Sequence of Bile acid receptor (Homo sapiens) (Q96RI1 whole entry, looked up, the tested form may be a part): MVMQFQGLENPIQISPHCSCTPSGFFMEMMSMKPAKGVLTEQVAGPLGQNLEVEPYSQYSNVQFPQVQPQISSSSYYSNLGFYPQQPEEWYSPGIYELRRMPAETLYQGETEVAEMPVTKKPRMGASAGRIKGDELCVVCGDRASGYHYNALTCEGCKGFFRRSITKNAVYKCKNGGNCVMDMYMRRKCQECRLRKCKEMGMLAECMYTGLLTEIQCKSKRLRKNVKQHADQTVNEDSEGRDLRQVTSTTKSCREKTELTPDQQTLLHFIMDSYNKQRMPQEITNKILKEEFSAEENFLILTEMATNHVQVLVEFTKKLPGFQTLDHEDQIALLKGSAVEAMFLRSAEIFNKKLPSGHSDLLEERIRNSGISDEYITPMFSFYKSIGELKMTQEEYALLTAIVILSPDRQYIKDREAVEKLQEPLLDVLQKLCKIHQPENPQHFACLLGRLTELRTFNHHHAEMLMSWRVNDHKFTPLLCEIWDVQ
Sequence of Hypoxia-inducible factor 1-alpha (Homo sapiens) (Q16665 whole entry, looked up): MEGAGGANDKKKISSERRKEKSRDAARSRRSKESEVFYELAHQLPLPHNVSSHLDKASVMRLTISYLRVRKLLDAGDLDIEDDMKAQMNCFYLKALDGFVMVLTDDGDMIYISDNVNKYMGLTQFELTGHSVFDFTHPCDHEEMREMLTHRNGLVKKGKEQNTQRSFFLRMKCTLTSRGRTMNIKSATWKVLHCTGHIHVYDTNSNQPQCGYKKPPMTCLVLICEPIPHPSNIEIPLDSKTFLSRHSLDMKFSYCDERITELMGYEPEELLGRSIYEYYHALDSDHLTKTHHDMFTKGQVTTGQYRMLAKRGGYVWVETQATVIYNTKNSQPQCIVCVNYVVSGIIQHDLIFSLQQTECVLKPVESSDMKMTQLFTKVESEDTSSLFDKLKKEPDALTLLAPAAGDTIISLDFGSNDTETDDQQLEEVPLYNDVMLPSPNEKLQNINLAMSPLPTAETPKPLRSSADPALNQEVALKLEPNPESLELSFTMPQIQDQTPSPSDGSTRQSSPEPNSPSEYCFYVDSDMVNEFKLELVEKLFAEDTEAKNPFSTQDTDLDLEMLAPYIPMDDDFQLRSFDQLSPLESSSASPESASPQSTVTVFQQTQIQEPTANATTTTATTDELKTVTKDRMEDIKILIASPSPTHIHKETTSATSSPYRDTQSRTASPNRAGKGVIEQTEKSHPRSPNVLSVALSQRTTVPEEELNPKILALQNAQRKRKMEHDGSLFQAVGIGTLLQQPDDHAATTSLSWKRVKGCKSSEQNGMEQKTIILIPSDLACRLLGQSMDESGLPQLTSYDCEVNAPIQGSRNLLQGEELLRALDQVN

For orientation: AC50 means the concentration at which the activity in the assay is half-maximal. Turning to `O=[N+]([O-])C1(Br)COCOC1`, the figures for the AC50 in assay [1], in assay [13] and in [18] were 61 µM (active), 52.5 µM (active) and 58.8 µM (active), respectively. In addition, the compound was classed as inactive in assay [2], in assay [3], in assay [4], in assay [5], in assay [6] and in assay [7]. Moreover, the call in [8], in assay [9], in [10], in [11], in assay [12] and in assay [14] was inactive. The compound was called inactive in assay [15], in assay [16], in [17], in assay [19] and in [20].
For `O=C1Nc2ccccc2C1(c1ccc(O)cc1)c1ccc(O)cc1`, the AC50 is 71.9 µM (active) in assay [1]; 71.7 µM (active) in [3]; 48.8 µM (active) in assay [6]; 100 µM (active) in assay [8]; 70.8 µM (active) in assay [10]; 148 µM (active) in assay [11]. For the same compound, the AC50 is 84.2 µM (active) in [13], 57.2 µM (active) in [16], 163 µM (active) in assay [18] and 70.4 µM (active) in assay [19]. The result in assay [2], in assay [4], in assay [5], in assay [7], in assay [9] and in assay [12] was inactive. The compound was called inactive in assay [14] and in assay [15].
With `FC(F)=C(F)OC(F)(F)C(F)(F)C(F)(F)F`, the outcome in [1], in [2], in [3], in assay [4], in assay [5] and in [6] was inactive. The outcome in [7], in assay [8], in [9], in assay [10], in [11] and in assay [12] was inactive. The compound was called inactive in [13], in assay [14], in assay [15], in [16], in assay [17] and in [18]. Further, the compound was classed as inactive in assay [19] and in [20].
Regarding `Nc1ccc(N)c(Cl)c1`, the AC50 is 33.5 µM (active) in [1]; 2.65 µM (active) in assay [5]; 57.2 µM (active) in assay [17]; 8.3 µM (active) in assay [18]; 26.2 µM (active) in assay [20]. Also, the call in [2], in [3], in assay [4], in assay [6], in assay [7] and in assay [8] was inactive. For the same compound, the compound was classed as inactive in assay [9], in assay [10], in [11], in assay [12], in assay [14] and in assay [15]. The call in assay [16] and in assay [19] was inactive.
As to `O=P(O)(O)Oc1ccccc1`, the result in assay [1], in [2], in assay [3], in assay [4], in assay [5] and in assay [6] was inactive. For the same compound, the compound was classed as inactive in assay [7], in assay [8], in [9], in [10], in assay [11] and in assay [12]. The result in assay [13], in assay [15], in [16], in assay [17], in [18] and in [19] was inactive.
On to `Nc1ccc(Oc2ccc(N)c(N)c2)cc1`, for which the outcome in assay [1], in assay [2], in [3], in [4], in [5] and in assay [6] was inactive. For the same compound, the compound was called inactive in assay [7], in assay [8], in assay [9], in assay [10], in assay [11] and in assay [12]. Besides, the call in assay [13], in assay [15], in assay [16], in assay [17] and in assay [19] was inactive.
Take `CCCCCCCCCCCCCCCC[n+]1ccccc1`: the outcome in assay [1], in [2], in [3], in assay [4], in assay [5] and in assay [7] was inactive. The compound was classed as inactive in assay [8], in assay [9], in assay [11], in assay [12], in assay [14] and in [15]. Also, the result in assay [16], in [17], in assay [18] and in assay [19] was inactive. In addition, the AC50 was 9.08 µM (active) in assay [6], 60.1 µM (active) in [10] and 9.02 µM (active) in assay [13].
